Assay results taken from PubChem BioAssay (EPA / NIEHS).
Active and inactive are the calls of the source. How the source made its calls: active means hit-call score of the fitted dose curve at least 0.9, where 1 is the maximum; inactive means score below 0.9.

Test: CEETOX_H295R_OHPREG: CeeTox H295R High-throughput Steroidogenesis Assay for OH-Pregnenolone (OHPREG) (AID 2283434)
Settings: actives raise or lower the signal
Experimental: CEETOX_H295R is a cell-based, multiplexed-readout assay that uses H295R, a human adrenal gland cell line, with measurements taken at 48 hours after chemical dosing in a 96-well plate.CEETOX_H295R_OHPREG is one of 23 assay component(s) measured or calculated from the CEETOX_H295R assay. It is designed to make measurements of hormone induction, a form of inducible reporter, as detected with […] by HPLC-MS-MS technology.Data from the assay component CEETOX_H295R_OHPREG was analyzed into 1 assay endpoint. This assay endpoint, CEETOX_H295R_OHPREG, was analyzed with bidirectional fitting relative to DMSO as the negative control and baseline of activity. Using a type of inducible reporter, gain or loss-of-signal activity using HPLC-MS-MS was used to understand synthesis of 17alpha-hydroxypregnenolone in H295R cell line at 48hr of chemical exposure. To generalize the intended target to other relatable targets, this assay endpoint is annotated to the steroid hormone intended target family, where the subfamily is progestagens.
Cell culture and media preparation procedures were conducted in accordance with OECD Test No. 456 guidelines, with minor modifications. H295R cells (ATCC CRL-2128) were expanded for 5 passages and frozen in batches in liquid nitrogen. Prior to the steroidogenesis assay, H295R cells were thawed and passed at least 4 times. The maximum passage was 10. Cells were maintained in a 1:1 mixture of DMEM/F12 supplemented with 5ml/L ITS+ Premix (BD Bioscience) and 12.5 ml/L Nu-Serum (BD Bioscience). After seeding cells into 96-well plates at 50-60% confluency, cells were allowed to adhere overnight. Prior to chemical testing, culture medium was replaced with 175 uL medium containing 10 uM forskolin to stimulate steroidogenesis for 48 hours. Following prestimulation, forskolin medium was replaced with medium containing test chemical solubilized in DMSO (ensuring a final concentration of 0.1% DMSO). Test chemicals were incubated for 48 hours, then the medium was removed and split into 2 vials containing approximately 75uL each, and stored at -80 C prior to hormone analysis. For steroid quantification, media samples were shipped to OpAns, LLC (Durham, NC) on dry ice, and samples were thawed to room temperature prior to liquid-liquid extraction. Steroid hormones were extracted from media samples using methyl tertbutyl ether (MTBE). An extra derivatization with dansyl chloride was included for estrogen (estrone and estradiol) detection only. Steroid hormones were separated by HPLC, eluted using a reverse phase C18 gradient with electrospray positive ionization, followed by quantification by tandem mass spectrometry (MS/MS). Data were acquired on a MassHunter Workstation Acquisition version B03.01 (Agilent Technologies, Inc.) and processed using MassHunter Quantitative Analysis for QQQ. Accuracy was determined for each hormone analyte from 3 standards to determine upper and lower limits of quantification (ULOQ and LLOQ, respectively) using a 7-point standard curve. Precision and accuracy of the extraction and quantification methods were calculated as the percent relative standard deviation (%RSD) of the spiked standards and percent spiked standard recovered, respectively. The goal was to achieve 100% accuracy (i.e., recover all spiked-in standard at quantification with minimal loss during run time) and good precision (i.e., have %RSD <15% to ensure reproducibility). Test medium was removed following chemical exposure, and cell viability was evaluated in the same wells by MTT. MTT procedures were as follows: after removal of test medium, 500 uL of 0.5 mg/ml of 3-[4,5-dimethylthiazol-2-y]2,5-diphenyltetrazoliumbromide solution was added to the cells. Following a 4-hour incubation at 37 C and 5% CO2 to allow formazan-crystal formation, the MTT solution was removed and blue formazan salt crystals were solubilized using 500uL anhydrous isopropanol with shaking for 20 minutes. […]

| SMILES | AC50 | outcome |
| --- | --- | --- |
| C#C[C@]1(O)CC[C@H]2[C@@H]3CCC4=CC(=O)CC[C@@H]4[C@H]3CC[C@@]21CC | 2.42 µM (active) |  |
| CN(C)C(=O)Nc1ccc(Cl)c(Cl)c1 |  | inactive |
| CCNc1nc(N)nc(Cl)n1 |  | inactive |
| O=C(Nc1ccc([N+](=O)[O-])cc1Cl)c1cc(Cl)ccc1O |  | inactive |
| CC(C)(C)[C@@H](O)[C@@H](Cc1ccc(Cl)cc1)n1cncn1 |  | inactive |
| Oc1ccc(C(c2ccc(O)cc2)C(Cl)(Cl)Cl)cc1 | 0.299 µM (active) |  |
| S=C([S-])NCCNC(=S)[S-].[Mn+2] |  | inactive |
| CCCCOC(=O)[C@@H](C)Oc1ccc(Oc2ccc(C(F)(F)F)cn2)cc1 |  | inactive |
| c1ccc2[nH]c(-c3cscn3)nc2c1 |  | inactive |
| CC(C)(c1ccc(O)cc1)c1ccc(O)cc1 |  | inactive |
| C=CCOC(Cn1ccnc1)c1ccc(Cl)cc1Cl (stereo unspecified) |  | inactive |
| S=C(S)NCCNC(=S)S.[Mn+2].[S-]C([S-])=NCCN=C([S-])[S-].[Zn+2] |  | inactive |
| CCN(Cc1c(F)cccc1Cl)c1c([N+](=O)[O-])cc(C(F)(F)F)cc1[N+](=O)[O-] |  | inactive |
| C[C@]12C[C@H](O)[C@H]3[C@@H](CCC4=CC(=O)CC[C@@]43C)[C@@H]1CC[C@@H]2C(=O)CO | 16.1 µM (active) |  |
| CC(=O)S[C@@H]1CC2=CC(=O)CC[C@]2(C)[C@H]2CC[C@@]3(C)[C@@H](CC[C@@]34CCC(=O)O4)[C@H]12 | 0.805 µM (active) |  |
| CCOC(=O)c1ccc(O)cc1 |  | inactive |
| CCOC(=O)C(C)Oc1ccc(Oc2cnc3cc(Cl)ccc3n2)cc1 (stereo unspecified) |  | inactive |
| C#CCOC(=O)[C@@H](C)Oc1ccc(Oc2ncc(Cl)cc2F)cc1 |  | inactive |
| CCCN(CCC)C(=O)SCC |  | inactive |
| c1ccc(Nc2ccccc2)cc1 |  | inactive |
| CCCCCOC(=O)COc1cc(N2C(=O)C3=C(CCCC3)C2=O)c(F)cc1Cl |  | inactive |
| CSC(=O)c1cccc2nnsc12 | 55.6 µM (active) |  |
| CC(=O)[C@H]1CC[C@H]2[C@@H]3CCC4=CC(=O)CC[C@]4(C)[C@H]3CC[C@]12C | 7.97 µM (active) |  |
| CCCCC(CC)CN1C(=O)C2C3C=CC(C3)C2C1=O (stereo unspecified) |  | inactive |
| CCCCOCCOCCOCc1cc2c(cc1CCC)OCO2 | 5 µM (active) |  |
| CC1(C)C(C=C(Cl)Cl)C1C(=O)OCc1cccc(Oc2ccccc2)c1 (stereo unspecified) |  | inactive |
